Laboratory results taken from PubChem BioAssay (EPA / NIEHS).
A structure can be active in one record and inactive in another. Activity calls are given as the source filed them. Rule for the calls: active = hit-call score of the fitted dose curve at least 0.9, where 1 is the maximum; inactive = score below 0.9.

Assays:
[1] = read-out: Vascular endothelial growth factor receptor 2 (Homo sapiens) (UniProt P35968); test: BSK_4H_VEGFRII: BioMAP Diversity Plus: 4H Assay for Vascular endothelial growth factor receptor 2 (VEGFR2) Biomarker Activity (AID 2283031); conditions: primary human endothelial cells (HUVEC); actives raise or lower the signal;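 for AC50: cell-surface VEGFR2 protein level quantified by ELISA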
Outline: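 Measured by ELISA after 24 h of compound treatment: VEGFR2 on primary human umbilical vein endothelial cells, fitted in both directions relative to DMSO. Parallel cultures received SRB staining (560 nm) for overt cytotoxicity.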

[2] = read-out: Human Leukocyte Antigen - DR isotype (HLADR), HLA-DRA (gene 3122); test: BSK_BE3C_HLADR: BioMAP Diversity Plus: BE3C Assay for Human Leukocyte Antigen - DR isotype (HLADR) Biomarker Activity (AID 2283032); conditions: primary human bronchial epithelial cells; actives raise or lower the signal
Outline: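 ELISA read-out of HLA-DR on human lung bronchial epithelial primary cells, measured 24 h post-dosing. Both increases and decreases were scored relative to DMSO vehicle.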

[3] = read-out: Vascular cell adhesion molecule 1 (VCAM1), VCAM1 (gene 7412); test: BSK_4H_VCAM1: BioMAP Diversity Plus: 4H Assay for Vascular cell adhesion molecule 1 (VCAM1) Biomarker Activity (AID 2283033); conditions: primary human endothelial cells (HUVEC); actives raise or lower the signal
Outline: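 ELISA read-out of VCAM-1 on human umbilical vein endothelium 24 hours after chemical dosing; gain or loss of signal was fitted relative to DMSO, with sulforhodamine B staining of parallel cultures flagging overt cytotoxicity.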

[4] = read-out: Interferon-gamma inducible Protein 10 (IP10), CXCL10 (gene 3627); test: BSK_BE3C_IP10: BioMAP Diversity Plus: BE3C Assay for Interferon-gamma inducible Protein 10 (IP10) Biomarker Activity (AID 2283034); conditions: primary human bronchial epithelial cells; actives raise or lower the signal
Outline: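 Chemical is dosed onto human lung bronchial epithelial primary cells, cultures are incubated 24 h, and IP-10 is then quantified by ELISA. Gain or loss of signal is fitted in both directions relative to DMSO.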

[5] = read-out: Monokine induced gamma interferon (MIG), CXCL9 (gene 4283); test: BSK_BE3C_MIG: BioMAP Diversity Plus: BE3C Assay for Monokine induced gamma interferon (MIG) Biomarker Activity (AID 2283035); conditions: primary human bronchial epithelial cells; actives raise or lower the signal
Outline: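 ELISA read-out of MIG in human lung bronchial epithelial primary cultures, 24 h post-dosing. Bidirectional curve fit vs DMSO baseline.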

[6] = read-out: Transforming growth factor beta 1 (TGFb1), TGFB1 (gene 7040); test: BSK_BE3C_TGFb1: BioMAP Diversity Plus: BE3C Assay for Transforming growth factor beta 1 (TGFb1) Biomarker Activity (AID 2283036); conditions: primary human bronchial epithelial cells; actives raise or lower the signal
Outline: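 Primary human lung bronchial epithelial cells; compound exposure 24 h; TGF-b1 by ELISA; bidirectional fit, DMSO baseline. Parallel SRB total-protein staining for cytotoxicity.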

[7] = read-out: Plasminogen activator inhibitor-1 (PAI1), SERPINE1 (gene 5054); test: BSK_BE3C_PAI1: BioMAP Diversity Plus: BE3C Assay for Plasminogen activator inhibitor-1 (PAI1) Biomarker Activity (AID 2283037); conditions: primary human bronchial epithelial cells; actives raise or lower the signal
Outline: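 Primary human lung bronchial epithelial cells; chemical dosing; 24 h; PAI-1 measured by ELISA; bidirectional fit referenced to DMSO as negative control.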

[8] = read-out: Urokinase-type plasminogen activator receptor (uPAR), PLAUR (gene 5329); test: BSK_BE3C_uPAR: BioMAP Diversity Plus: BE3C Assay for Urokinase-type plasminogen activator receptor (uPAR) Biomarker Activity (AID 2283039); conditions: primary human bronchial epithelial cells; actives raise or lower the signal
Outline: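 Human bronchial epithelial primary cells; chemical exposure 24 h; uPAR by ELISA; bidirectional fit vs DMSO control.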

[9] = read-out: Interleukin-6 (IL6), IL6 (gene 3569); test: BSK_CASM3C_IL6: BioMAP Diversity Plus: CASM3C Assay for Interleukin-6 (IL6) Biomarker Activity for (AID 2283040); conditions: primary human coronary artery smooth muscle cells; actives raise or lower the signal
[10] = read-out: Tissue plasminogen activator (tPA), PLAT (gene 5327); test: BSK_BE3C_tPA: BioMAP Diversity Plus: BE3C Assay for Tissue plasminogen activator (tPA) Biomarker Activity (AID 2283041); conditions: primary human bronchial epithelial cells; actives raise or lower the signal
Outline: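 Primary human lung bronchial epithelial cultures receive test chemical; after 24 h, tPA is quantified by ELISA, and gain or loss of signal is fitted bidirectionally relative to DMSO baseline.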

[11] = read-out: Interleukin-8 (IL8), CXCL8 (gene 3576); test: BSK_CASM3C_IL8: BioMAP Diversity Plus: CASM3C Assay for Interleukin-8 (IL8) Biomarker Activity (AID 2283042); conditions: primary human coronary artery smooth muscle cells; actives raise or lower the signal;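 note: IL-8 protein level quantified by ELISA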
[12] = read-out: Human Leukocyte Antigen - DR isotype (HLADR), HLA-DRA (gene 3122); test: BSK_CASM3C_HLADR: BioMAP Diversity Plus: CASM3C Assay for Human Leukocyte Antigen - DR isotype (HLADR) Biomarker Activity (AID 2283043); conditions: primary human coronary artery smooth muscle cells; actives raise or lower the signal;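 note: cell-surface HLA-DR protein level quantified by ELISA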
[13] = read-out: Macrophage colony-stimulating factor (MCSF), CSF1 (gene 1435); test: BSK_CASM3C_MCSF: BioMAP Diversity Plus: CASM3C Assay for Macrophage colony-stimulating factor (MCSF) Biomarker Activity (AID 2283044); conditions: primary human coronary artery smooth muscle cells; actives raise or lower the signal;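 note: M-CSF protein amount quantified by ELISA after 24 h exposure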
[14] = read-out: Low-density lipoprotein receptor (LDLR), LDLR (gene 3949); test: BSK_CASM3C_LDLR: BioMAP Diversity Plus: CASM3C Assay for Low-density lipoprotein receptor (LDLR) Biomarker Activity (AID 2283045); conditions: primary human coronary artery smooth muscle cells; actives raise or lower the signal;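 note: LDLR protein level on the cell surface quantified by ELISA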
[15] = read-out: Monocyte Chemoattractant Protein-1 (MCP1), CCL2 (gene 6347); test: BSK_CASM3C_MCP1: BioMAP Diversity Plus: CASM3C Assay for Monocyte Chemoattractant Protein-1 (MCP1) Biomarker Activity (AID 2283046); conditions: primary human coronary artery smooth muscle cells; actives raise or lower the signal;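 note: MCP-1 level quantified by ELISA 24 h after dosing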
[16] = BSK_CASM3C_Proliferation: Cell Proliferation Assessment in the BioMAP Diversity Plus: CASM3C Assay (AID 2283047); conditions: primary human coronary artery smooth muscle cells;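 note: sulforhodamine B total protein stain as relative cell number at 560 nm; sub-confluent cells exposed 48 h before staining; fitted both ways against DMSO so gain or loss of cell number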
[17] = read-out: Monokine induced gamma interferon (MIG), CXCL9 (gene 4283); test: BSK_CASM3C_MIG: BioMAP Diversity Plus: CASM3C Assay for Monokine induced gamma interferon (MIG) Biomarker Activity (AID 2283048); conditions: primary human coronary artery smooth muscle cells; actives raise or lower the signal;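 note: MIG protein level measured by ELISA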
[18] = read-out: serum amyloid A (SAA), SAA1 (gene 6288); test: BSK_CASM3C_SAA: BioMAP Diversity Plus: CASM3C Assay for serum amyloid A (SAA) Biomarker Activity (AID 2283049); conditions: primary human coronary artery smooth muscle cells; actives raise or lower the signal;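 note: SAA protein level quantified by ELISA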
[19] = BSK_CASM3C_SRB: Viability Assessment in the BioMAP Diversity Plus: CASM3C Assay (AID 2283050); conditions: primary human coronary artery smooth muscle cells;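 note: total protein by SRB staining as cytotoxicity measure in parallel cultures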
[20] = read-out: urokinase plasminogen activator (uPA), PLAU (gene 5328); test: BSK_BE3C_uPA: BioMAP Diversity Plus: BE3C Assay for urokinase plasminogen activator (uPA) Biomarker Activity (AID 2283038); conditions: primary human bronchial epithelial cells; actives raise or lower the signal;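 note: uPA protein level quantified by ELISA in cell cultures; uPA read one day after compound addition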
Outline: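 ELISA for uPA on human primary bronchial epithelial cultures 24 h post-treatment, gain or loss against DMSO. Parallel SRB staining (0.1% after 10% TCA fixation, 560 nm) assessed overt cytotoxicity.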

Measured: AC50

OC(c1ccc(Cl)cc1)(c1cncnc1)c1ccccc1Cl (stereo not drawn)
active: [2] 25.9 µM | [4] 30.3 µM | [16] 27.6 µM
not listed: [20]
inactive: all other assays above

COc1nc(C)nc(NC(=O)NS(=O)(=O)c2ccccc2Cl)n1
active: [6] 0.29 µM | [15] 0.507 µM
inactive: [1] | [2] | [3] | [4] | [5] | [6] | [7] | [20] | [8] | [9] | [10] | [11] | [12] | [13] | [14] | [15] | [16] | [17] | [18] | [19]

CC(C)C1(C)N=C(c2nc3ccccc3cc2C(=O)O)NC1=O (stereo not drawn)
not listed: [20]
inactive: all other assays above

COc1nc(NC(C)C)nc(NC(C)C)n1
active: [8] 2.36 µM
inactive: all other assays above

CCNc1nc(Cl)nc(NCC)n1
not listed: [20]
inactive: all other assays above

CC(Oc1ccc(Cl)cc1Cl)C(=O)O (stereo not drawn)
not listed: [20]
inactive: all other assays above

CON(C)C(=O)Nc1ccc(Cl)c(Cl)c1
not listed: [20]
inactive: all other assays above

N#Cc1nn(-c2c(Cl)cc(C(F)(F)F)cc2Cl)c(N)c1S(=O)C(F)(F)F (stereo not drawn)
active: [1] 31.7 µM | [2] 14.2 µM | [3] 20 µM | [4] 23.2 µM | [5] 28.3 µM | [7] 20 µM | [13] 25.1 µM | [16] 20 µM | [19] 24.9 µM
not listed: [20]
inactive: all other assays above

Fc1ccc(Oc2ccnc3cc(Cl)cc(Cl)c23)cc1
active: [1] 27.2 µM | [2] 24.3 µM | [3] 30.1 µM | [4] 28.7 µM | [5] 34.3 µM | [6] 32.9 µM | [7] 30.3 µM | [8] 34.2 µM | [9] 11.4 µM | [10] 31.9 µM | [15] 30.6 µM | [16] 24.4 µM | [19] 23.7 µM
inactive: [11] | [12] | [13] | [14] | [17] | [18]

C#CCOS(=O)OC1CCCCC1Oc1ccc(C(C)(C)C)cc1 (stereo not drawn)
inactive: [6] | [9] | [11] | [14] | [17]
active: [1] 20 µM | [2] 13.8 µM | [3] 26.8 µM | [4] 16.3 µM | [5] 25.5 µM | [7] 18.4 µM | [8] 20 µM | [10] 13.2 µM | [12] 9.71 µM | [13] 27 µM | [15] 29.8 µM | [16] 16.5 µM | [18] 5.32 µM | [19] 20 µM

CS/C(C)=N/OC(=O)N(C)SN(C)C(=O)O/N=C(\C)SC
active: [1] 28.7 µM | [2] 30.1 µM | [3] 31.1 µM | [4] 25.9 µM | [9] 35 µM | [11] 32.1 µM | [13] 28.9 µM | [15] 34.7 µM | [16] 6.19 µM | [17] 35 µM | [18] 20 µM | [19] 31.2 µM
inactive: [5] | [6] | [7] | [8] | [10] | [12] | [14]
